# Assay results reported in PubChem BioAssay (NCATS).
# Records with an inconclusive call do not appear. A call without a number means that no potency is given here. Active and inactive are the calls of the source. Unless noted, calls follow the shape of the dose curve; as a rule, active = well fitted curve in the direction sought with a large enough effect; inconclusive = small, poorly fitted or top-dose-only effect, or another doubt; inactive = no such curve, though single readings can be large; an effect the other way counts as inactive or inconclusive.
# How the values were obtained:
# [1] = AP1 Signaling Pathway (AID 357; active = well fitted curve in either direction with a large enough effect, not every such curve was filed as active;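 also: ME-180 reporter cells stimulated with EGF at its EC50 level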); conditions: ME-180 AP-1-bla reporter, EGF-induced, beta-lactamase ratio, 5 h; at 38 µM (top of the series)
# Summary of the method: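 Titration-series screen for positive or negative modulators of EC50 EGF-induced signaling in ME-180 cells carrying an AP-1-driven beta-lactamase reporter. After 5 hours at 37 degrees Celsius, CCF4 460nm/530nm emission ratio gave %Activity; AC50 values derived.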
# [2] = biological target: Cytochrome P450 1A2 (Homo sapiens) (UniProt P05177); assay: p450-cyp1a2 (AID 410; calls by dose curve)
# Sequence of Cytochrome P450 1A2 (Homo sapiens) (P05177 whole entry, looked up): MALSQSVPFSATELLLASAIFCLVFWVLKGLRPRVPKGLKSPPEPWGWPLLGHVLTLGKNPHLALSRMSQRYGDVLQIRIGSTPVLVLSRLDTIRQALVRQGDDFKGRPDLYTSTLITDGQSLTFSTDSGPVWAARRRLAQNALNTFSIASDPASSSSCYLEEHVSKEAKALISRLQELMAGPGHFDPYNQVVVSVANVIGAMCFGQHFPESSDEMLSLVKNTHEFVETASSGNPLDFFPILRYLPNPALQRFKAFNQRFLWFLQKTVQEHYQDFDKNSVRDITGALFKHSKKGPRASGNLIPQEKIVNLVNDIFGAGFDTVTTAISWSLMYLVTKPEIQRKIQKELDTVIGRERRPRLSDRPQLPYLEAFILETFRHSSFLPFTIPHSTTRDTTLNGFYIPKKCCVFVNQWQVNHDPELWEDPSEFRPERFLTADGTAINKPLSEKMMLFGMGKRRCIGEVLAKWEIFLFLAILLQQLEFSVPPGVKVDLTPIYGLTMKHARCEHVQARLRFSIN
# Summary of the method: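 O-Demethylation of luciferin 6' methyl ether by human CYP1A2 is monitored as luciferase luminescence. Substrate sits at Km (100uM); enzyme is 20nM. Values are scaled to 57 uM furafylline as maximal inhibition.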
# [3] = NFAT Signaling Pathway (AID 444; active = well fitted curve in either direction with a large enough effect, not every such curve was filed as active;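 also: carbachol stimulus at about its EC50 of 1 µM final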); conditions: Jurkat NFAT-bla M1, carbachol, beta-lactamase ratio, 5 h; at 38 µM (top of the series)
# Summary of the method: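 Jurkat cells with NFAT-driven β-lactamase reporter and co-expressed M1 receptor, stimulated with carbachol (final 1 uM, ~EC50), compound titration, 5 h at 37 °C. CCF4 loaded 1 h at RT; 460/530 nm ratio gave %activity and AC50.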
# [4] = Stat Signaling Pathway (AID 446; active = well fitted curve in either direction with a large enough effect, not every such curve was filed as active;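 also: ME-180 cervical cancer cells given 40 pM IL-6 alongside compound; SIE-controlled beta-lactamase reporter measured as 460/530 nm FRET emission ratio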); conditions: ME-180 (cervical carcinoma) SIE beta-lactamase reporter, IL-6 stimulated, 5 h; at 38 µM (top of the series)
# Summary of the method: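 FRET read-out (405 nm excitation, 460/530 nm emission) of a beta-lactamase reporter under a STAT-inducible element in ME-180 cervical carcinoma cells. Cells with compound receive 40 pM IL-6 for 5 h. Values are normalised to AC90 stimulation and AC90 JAK-inhibitor controls.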
# [5] = biological target: Glucocorticoid receptor (Homo sapiens) (UniProt P04150); assay: GR-GFP Redistribution (AID 450;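 active = compounds whose dose series gives a full or clear partial fitted curve of increased nuclear translocation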; also: potency is read from the fitted curve at half-maximal effect); conditions: U2OS GR-GFP nuclear translocation, laser cytometry, 2 h
# Sequence of Glucocorticoid receptor (Homo sapiens) (P04150 whole entry, looked up, the tested form may be a part): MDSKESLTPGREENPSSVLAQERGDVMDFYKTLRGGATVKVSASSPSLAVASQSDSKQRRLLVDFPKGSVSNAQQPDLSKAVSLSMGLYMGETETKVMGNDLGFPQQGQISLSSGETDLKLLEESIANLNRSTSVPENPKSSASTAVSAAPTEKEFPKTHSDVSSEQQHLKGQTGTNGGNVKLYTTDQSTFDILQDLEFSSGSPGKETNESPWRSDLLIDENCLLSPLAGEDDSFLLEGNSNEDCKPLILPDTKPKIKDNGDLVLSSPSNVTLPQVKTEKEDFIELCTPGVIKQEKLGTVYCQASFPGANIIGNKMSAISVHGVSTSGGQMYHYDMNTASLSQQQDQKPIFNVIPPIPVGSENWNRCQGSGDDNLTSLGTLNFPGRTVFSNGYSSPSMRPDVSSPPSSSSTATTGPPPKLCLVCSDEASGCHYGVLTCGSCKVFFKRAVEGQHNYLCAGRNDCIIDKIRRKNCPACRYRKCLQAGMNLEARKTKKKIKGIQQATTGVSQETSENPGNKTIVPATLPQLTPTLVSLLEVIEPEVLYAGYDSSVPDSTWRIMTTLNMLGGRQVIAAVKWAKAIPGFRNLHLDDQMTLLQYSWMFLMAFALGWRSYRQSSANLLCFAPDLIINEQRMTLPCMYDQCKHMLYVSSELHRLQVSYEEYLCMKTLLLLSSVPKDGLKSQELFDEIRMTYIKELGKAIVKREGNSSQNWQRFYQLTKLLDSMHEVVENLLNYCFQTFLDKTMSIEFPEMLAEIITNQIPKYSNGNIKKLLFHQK
# [6] = biological target: Glucocorticoid receptor (Homo sapiens) (UniProt P04150); assay: GR-EFC Redistribution (AID 451; calls by dose curve; also: potency is read from the fitted curve at half-maximal effect); conditions: CHO-K1 GR-EFC translocation, beta-gal luminescence, 2 h
# Summary of the method: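 CHO-K1 cells expressing nuclear EA and GR-ED fragments of b-gal; compounds titrated up to 46 uM final, 2 h at 37 C. GR nuclear translocation read as complemented b-gal luminescence after 1 h RT detection.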
# [7] = biological target: Mitogen-activated protein kinase 10 (Mus musculus) (UniProt Q61831); assay: JNK3 AlphaScreen Assay (AID 530; active = well fitted curve in either direction with a large enough effect, not every such curve was filed as active;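 also: kinase came from lysate of stimulated human HepG2 cells; signal reports phosphorylation of biotinylated GST-cJun 1-79 at Ser73 with 10 µM ATP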)
# Summary of the method: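 Activity was read by AlphaScreen after JNK3-containing HepG2 lysate (cytokine pre-activated) phosphorylated biotinylated GST-cJun with 10 uM ATP at room temperature. Phospho-Ser73 cJun antibody with Protein-A acceptor beads provided detection.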
# [8] = biological target: 3',5'-cyclic-AMP phosphodiesterase 4B (Homo sapiens) (UniProt Q07343); assay: qHTS Assay for Inhibitors of PDE-IV (AID 607; active = well fitted activation curve with a large enough effect in the main read-out, with a control signal flat, not every such curve was filed as active)
# Sequence of 3',5'-cyclic-AMP phosphodiesterase 4B (Homo sapiens) (Q07343 whole entry, looked up): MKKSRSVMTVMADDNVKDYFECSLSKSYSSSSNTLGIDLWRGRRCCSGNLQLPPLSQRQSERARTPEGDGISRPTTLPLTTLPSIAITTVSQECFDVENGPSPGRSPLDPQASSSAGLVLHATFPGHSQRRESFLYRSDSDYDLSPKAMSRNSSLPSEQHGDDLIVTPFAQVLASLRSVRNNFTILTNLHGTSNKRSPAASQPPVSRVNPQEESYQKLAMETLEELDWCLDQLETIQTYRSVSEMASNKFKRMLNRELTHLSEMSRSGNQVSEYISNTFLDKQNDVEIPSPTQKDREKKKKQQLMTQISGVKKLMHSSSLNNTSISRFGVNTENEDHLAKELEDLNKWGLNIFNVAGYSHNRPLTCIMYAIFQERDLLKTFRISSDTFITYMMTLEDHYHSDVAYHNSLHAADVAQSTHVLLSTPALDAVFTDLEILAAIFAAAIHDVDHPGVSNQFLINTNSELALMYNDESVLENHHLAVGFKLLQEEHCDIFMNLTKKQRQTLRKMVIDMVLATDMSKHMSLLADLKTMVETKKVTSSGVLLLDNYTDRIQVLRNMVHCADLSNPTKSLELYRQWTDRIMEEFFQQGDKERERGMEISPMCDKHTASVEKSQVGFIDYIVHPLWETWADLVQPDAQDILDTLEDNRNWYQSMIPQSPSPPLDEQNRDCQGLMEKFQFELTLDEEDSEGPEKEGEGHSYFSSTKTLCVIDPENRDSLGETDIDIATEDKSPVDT
# Summary of the method: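 Cell-based read-out of cAMP via a modified cyclic nucleotide-gated channel and membrane potential dye (535/590 nm) in HEK293 cells expressing PDE4 endogenously. Compounds tested up to 22.9 uM final; 100 uM RO 20-1724 reference.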
# [9] = biological target: Guanine nucleotide-binding protein G(i) subunit alpha-1 (Homo sapiens) (UniProt P63096); assay: qHTS Assay for Inhibitors of RGS12 GoLoco Motif Activity (Green Fluorophore) (AID 879);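 also: negative values mean loss of peptide binding seen as reduced polarization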
# Sequence of Guanine nucleotide-binding protein G(i) subunit alpha-1 (Homo sapiens) (P63096 whole entry, looked up): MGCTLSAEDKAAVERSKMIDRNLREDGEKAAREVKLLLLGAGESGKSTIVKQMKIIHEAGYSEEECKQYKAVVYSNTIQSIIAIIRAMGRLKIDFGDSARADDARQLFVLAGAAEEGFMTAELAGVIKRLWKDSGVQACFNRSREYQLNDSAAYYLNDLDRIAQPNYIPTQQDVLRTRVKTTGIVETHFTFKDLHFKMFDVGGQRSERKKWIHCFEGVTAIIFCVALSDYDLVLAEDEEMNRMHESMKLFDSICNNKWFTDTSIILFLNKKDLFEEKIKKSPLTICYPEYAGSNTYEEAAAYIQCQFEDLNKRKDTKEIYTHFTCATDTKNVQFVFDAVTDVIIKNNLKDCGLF
# Summary of the method: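 A drop in FITC polarization marked displacement of the FITC-tagged RGS12 GoLoco peptide (10 nM) from Gαi1 (50 nM). Compounds were incubated 10 min at room temperature in Tris pH 7.5 buffer containing 150 mM NaCl, 0.1 mM GDP and 0.05% NP40; unlabeled peptide titration served as control.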
# [10] = qHTS Assay for Identification of Small Molecule Agonists for Thrombopoietin (TPO) Signaling Pathway (AID 917)
# Summary of the method: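 Human TPO receptor–transfected Ba/F3 cells (murine, IL-3-dependent) in IL-3-deficient medium; compounds plus TPO at EC50, 26 pM final; 24 hrs, 37 C; GpIIb-luciferase luminescence after 10 min RT detection.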
# [11] = biological target: Muscarinic acetylcholine receptor M1 (Rattus norvegicus) (UniProt P08482); assay: qHTS Assay for Antagonists of Acetylcholine Muscarinic M1 Receptor: Measurement of IP-One Response (AID 944); also: nearly all actives have a fitted effect of over 75% in size
# Sequence of Muscarinic acetylcholine receptor M1 (Rattus norvegicus) (P08482 whole entry, looked up): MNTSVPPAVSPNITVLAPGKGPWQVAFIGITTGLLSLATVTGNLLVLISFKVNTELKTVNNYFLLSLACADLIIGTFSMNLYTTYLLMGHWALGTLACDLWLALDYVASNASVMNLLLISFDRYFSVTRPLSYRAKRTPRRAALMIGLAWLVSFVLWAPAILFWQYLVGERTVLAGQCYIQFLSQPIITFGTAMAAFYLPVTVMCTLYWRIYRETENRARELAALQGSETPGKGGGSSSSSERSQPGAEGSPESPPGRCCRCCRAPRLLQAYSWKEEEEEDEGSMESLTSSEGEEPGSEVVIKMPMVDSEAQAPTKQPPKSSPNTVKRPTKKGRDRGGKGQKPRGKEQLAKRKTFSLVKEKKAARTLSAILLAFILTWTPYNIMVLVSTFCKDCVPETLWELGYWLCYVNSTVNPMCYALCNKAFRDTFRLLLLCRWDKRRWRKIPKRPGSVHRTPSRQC
# Summary of the method: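 Antagonist mode with rat M1 receptor transfected into CHO cells. Compound is added first for 10 min, carbachol at its EC80 follows for 30 min, and lysis reagents then allow TR-FRET detection of accumulated IP1.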
# [12] = biological target: Pyruvate kinase (Leishmania mexicana) (UniProt Q27686); assay: qHTS Validation Assay for Inhibitors of Leishmania Mexicana Pyruvate Kinase (AID 945)
# Sequence of Pyruvate kinase (Leishmania mexicana) (Q27686 2-499 E452W): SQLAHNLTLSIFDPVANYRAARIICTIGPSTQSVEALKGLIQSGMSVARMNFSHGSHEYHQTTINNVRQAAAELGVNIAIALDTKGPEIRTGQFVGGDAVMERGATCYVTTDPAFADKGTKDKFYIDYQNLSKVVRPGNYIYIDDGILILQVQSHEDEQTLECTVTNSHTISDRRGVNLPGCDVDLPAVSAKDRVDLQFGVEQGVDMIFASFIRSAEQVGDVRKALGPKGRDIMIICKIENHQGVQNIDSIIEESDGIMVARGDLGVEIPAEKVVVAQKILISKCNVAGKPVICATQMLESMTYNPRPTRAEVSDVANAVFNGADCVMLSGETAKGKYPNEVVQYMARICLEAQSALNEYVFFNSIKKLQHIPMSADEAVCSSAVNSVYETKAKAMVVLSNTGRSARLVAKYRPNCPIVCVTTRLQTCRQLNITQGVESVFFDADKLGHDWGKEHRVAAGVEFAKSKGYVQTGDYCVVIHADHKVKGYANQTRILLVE
# Summary of the method: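 qHTS eight-point titrations against 0.2 nM LmPYK (E451W) in imidazole buffer pH 7.2 with 0.5 mM PEP, 0.1 mM ADP; 1 h, room temperature. Readout: PKLight luminescence, normalized to neutral DMSO wells.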
# [13] = biological target: Pyruvate kinase PKM (Homo sapiens) (UniProt P14618); assay: qHTS Assay for Activators of Human Muscle Pyruvate Kinase (AID 954; active = well fitted curve in the direction sought with a large enough effect, not every such curve was filed as active)
# Sequence of Pyruvate kinase PKM (Homo sapiens) (P14618 whole entry, looked up): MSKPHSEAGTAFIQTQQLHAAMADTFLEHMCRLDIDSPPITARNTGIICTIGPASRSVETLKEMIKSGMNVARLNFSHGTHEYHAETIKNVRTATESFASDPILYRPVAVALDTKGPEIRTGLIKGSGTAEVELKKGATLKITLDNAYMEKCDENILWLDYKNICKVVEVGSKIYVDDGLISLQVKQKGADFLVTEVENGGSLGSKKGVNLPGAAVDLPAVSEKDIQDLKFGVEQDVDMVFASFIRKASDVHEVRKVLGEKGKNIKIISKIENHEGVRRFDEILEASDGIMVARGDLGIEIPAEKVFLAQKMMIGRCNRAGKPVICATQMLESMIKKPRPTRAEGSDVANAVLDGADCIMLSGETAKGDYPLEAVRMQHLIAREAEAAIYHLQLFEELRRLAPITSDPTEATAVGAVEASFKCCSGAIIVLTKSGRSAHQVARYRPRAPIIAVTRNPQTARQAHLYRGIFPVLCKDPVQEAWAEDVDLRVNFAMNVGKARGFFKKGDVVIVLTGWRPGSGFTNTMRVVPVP
# Summary of the method: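 ATP production by PKM2 detected via luciferase luminescence after 1 h room-temperature reaction (0.1 nM enzyme, PEP at Km 0.5 mM, ADP 0.1 mM, pH 7.2 imidazole buffer). Inhibition scaled to no-enzyme control; activation referenced to 0.3 nM enzyme wells.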
# [14] = biological target: Alpha-galactosidase A (Homo sapiens) (UniProt P06280); assay: Counterscreen for Glucocerebrosidase Inhibitors: qHTS Assay for Human alpha-Galactosidase at pH 4.5 (AID 992)
# Sequence of Alpha-galactosidase A (Homo sapiens) (P06280 whole entry, looked up): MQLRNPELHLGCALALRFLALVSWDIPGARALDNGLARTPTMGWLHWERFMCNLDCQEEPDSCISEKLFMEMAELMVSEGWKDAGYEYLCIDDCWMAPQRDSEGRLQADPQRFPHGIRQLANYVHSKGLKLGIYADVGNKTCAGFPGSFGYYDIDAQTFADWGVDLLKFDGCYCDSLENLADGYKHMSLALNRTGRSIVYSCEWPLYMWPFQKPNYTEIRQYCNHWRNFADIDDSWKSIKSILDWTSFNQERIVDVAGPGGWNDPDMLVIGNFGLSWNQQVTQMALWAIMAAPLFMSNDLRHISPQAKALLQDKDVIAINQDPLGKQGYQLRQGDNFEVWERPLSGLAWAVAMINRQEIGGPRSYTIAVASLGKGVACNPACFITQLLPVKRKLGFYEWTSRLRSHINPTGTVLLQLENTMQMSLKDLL
# Summary of the method: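 Fluorogenic 1536-well qHTS at pH 4.5 (citrate, Tween-20): 2 nM enzyme, 80 uM 4-MU-alpha-galactoside, 20 min room temperature, NaOH/glycine stop. Titration 0.7 nM to 77 uM, data normalized to no-enzyme and full-activity controls, Hill-fitted AC50.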
# [15] = biological target: alpha-glucosidase (Oryza sativa, rice) (UniProt Q653V4); assay: Counterscreen for Glucocerebrosidase Inhibitors: qHTS Assay for Rice alpha-Glucosidase at pH 5.0 (AID 997)
# Summary of the method: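 Endpoint fluorogenic assay at pH 5.0: compounds (0.7 nM to 77 uM) titrated against 4 nM rice enzyme and 400 uM 4-MU-alpha-glucoside for 20 min at room temperature; NaOH/glycine stop, read ex 365/em 440 nm, Hill-fitted AC50.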
# [16] = Validation of Assay for Modulators of Lamin A Splicing (AID 1459; active = well fitted curve in the direction sought with a large enough effect in the signal ratio; the % refers to the signal ratio;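 also: cells exposed to compound for two days before reading; ratio rise marks activators and ratio drop marks inhibitors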)
# Summary of the method: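 Dual-reporter HeLa S3 line (lamin A-EGFP minigene, DsRed2) treated with compounds 48 hrs, 0.5% DMSO final. Endpoint: EGFP/DsRed2 total intensity ratio from laser-scanning microplate cytometry.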
# [17] = qHTS Assay for Lipid Storage Modulators (AID 1519; calls by dose curve); conditions: Drosophila S3 cells, BODIPY lipid droplet/cell ratio, laser cytometry, cells loaded with oleic acid
# Summary of the method: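 Cells seeded at 5,000 per well were treated with compounds over a concentration series and loaded with oleic acid (400 uM, as added). Lipid droplet fluorescence (488 nm excitation, 500-530 nm channel) was read by laser-scanning cytometry and normalized to 20 uM Triacsin C.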
# [18] = biological target: DNA repair nuclease/redox regulator APEX1 (Homo sapiens) (UniProt P27695); assay: qHTS Validation Assay for Inhibitors of the Human Apurinic/apyrimidinic Endonuclease 1 (APE1) (AID 1705;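 also: TAMRA fluorescence gain over two minutes as APE1 cuts a quenched THF abasic duplex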)
# Sequence of DNA repair nuclease/redox regulator APEX1 (Homo sapiens) (P27695 whole entry, looked up): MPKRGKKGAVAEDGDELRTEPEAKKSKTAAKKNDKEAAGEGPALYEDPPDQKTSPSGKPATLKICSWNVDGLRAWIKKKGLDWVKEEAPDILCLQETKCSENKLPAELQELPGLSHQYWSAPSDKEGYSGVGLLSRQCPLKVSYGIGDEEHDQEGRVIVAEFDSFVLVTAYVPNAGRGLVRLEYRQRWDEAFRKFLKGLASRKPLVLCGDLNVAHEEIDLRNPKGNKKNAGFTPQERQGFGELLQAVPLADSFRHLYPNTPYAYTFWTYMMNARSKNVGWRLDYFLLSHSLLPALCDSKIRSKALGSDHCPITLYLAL
# Summary of the method: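 Substrate: 50 nM final fluorophore/quencher THF-abasic duplex. Enzyme preincubated with compounds 15 min, RT. Progress derived from fluorescence difference, third minus first kinetic read.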
# [19] = Counterscreen for APE1 Inhibitors: Fluorescent Dye Displacement Validation Assay (AID 1707)
# Summary of the method: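 Counterscreen flags promiscuous DNA binders: compounds displacing ThO from duplex DNA (abasic THF site, 50 nM) reduce 540 nm emission (480 nm excitation). ThO 250 nM final; Tris-HCl pH 7.5 with NaCl, MgCl2 and Tween-20.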
# [20] = biological target: Endonuclease 4 (Escherichia coli (strain K12)) (UniProt P0A6C1); assay: Counterscreen for APE1 Inhibitors: qHTS Validation Assay for Inhibitors of Endonuclease IV (AID 1708)
# Summary of the method: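 Conditions: 2 nM enzyme, 50 nM TAMRA/BHQ-2 substrate, pH 7.5 Tris buffer with 2 mM MgCl2, RT. Compound preincubation 15 min; readout three fluorescence reads 60 s apart, third-minus-first.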
compound,measurement,setting,value
Cc1cccc(C)c1NC(=O)C[N+](C)(C)C,"activity change, negative = inhibition",[1],0.892% (inactive)
same,Potency,[2],inactive
same,"activity change, negative = inhibition",[3],11.6% (inactive)
same,"activity, negative = inhibition",[4],8.11% (inactive)
same,Potency,[5],> 46 µM (inactive)
same,Potency,[6],> 46 µM (inactive)
same,Potency,[7],inactive
same,Potency,[8],inactive
same,outcome,[9],inactive
same,Potency,[10],inactive
same,Potency,[11],inactive
same,Potency,[12],inactive
same,outcome,[13],inactive
same,outcome,[14],inactive
same,outcome,[15],inactive
same,outcome,[16],inactive
same,"activity change, negative = inhibition",[17]; at 57.5 µM (top of the series),-1.34% (inactive)
same,max response,[17]; measured here: cell count channel max response,-10.6%
same,max response,[17]; measured here: lipid channel max response,-11.6%
same,Potency,[18],inactive
same,Potency,[19],inactive
same,Potency,[20],inactive
